Test results: PubChem BioAssay AID615 (Sanford-Burnham Center for Chemical Genomics, 2007)
Fewer than 10 of roughly 21,000 compounds were called active. The list is a sample of the results. Unmarked numbers belong to inactive results.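 How the source made its calls: active means inhibition above 50% at the 20 µM single-dose screen; inactive means the rest.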

Molecular target: Alkaline phosphatase, tissue-nonspecific isozyme (Homo sapiens) (UniProt P05186)
Experiment: human TNAP enzyme inhibitors, primary screen, biochemical, colorimetric, p-nitrophenol readout (AID 615);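 further: 0% = DMSO only wells and 100% = 1 mM levamisole wells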
Settings: purified TNAP, pNPP hydrolysis, absorbance 405 nm; at 20 µM; stronger effect = higher value

Chain of Alkaline phosphatase, tissue-nonspecific isozyme (Homo sapiens) (P05186 whole entry, looked up): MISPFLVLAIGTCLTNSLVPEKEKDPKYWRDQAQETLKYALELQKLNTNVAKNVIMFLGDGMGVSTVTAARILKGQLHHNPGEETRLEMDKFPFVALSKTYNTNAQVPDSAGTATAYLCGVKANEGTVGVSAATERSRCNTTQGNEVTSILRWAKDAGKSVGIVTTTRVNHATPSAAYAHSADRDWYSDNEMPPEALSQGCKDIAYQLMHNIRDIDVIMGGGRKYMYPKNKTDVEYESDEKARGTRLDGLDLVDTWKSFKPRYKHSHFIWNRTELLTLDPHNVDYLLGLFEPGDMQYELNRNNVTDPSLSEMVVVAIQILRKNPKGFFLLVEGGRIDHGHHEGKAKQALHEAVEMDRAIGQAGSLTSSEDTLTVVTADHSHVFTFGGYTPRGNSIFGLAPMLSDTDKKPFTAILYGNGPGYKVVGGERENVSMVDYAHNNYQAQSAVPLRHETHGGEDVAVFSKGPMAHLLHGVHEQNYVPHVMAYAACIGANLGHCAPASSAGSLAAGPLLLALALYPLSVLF

| Structure (SMILES) | inhibition [%] |
| --- | --- |
| CC(C)C[C@H](NC(=O)NCCc1ccc(Cl)cc1)C(=O)O | 2.2 |
| Cc1cc(C)c2nc(SCCC#N)nc(C)c2c1 | -0.5 |
| CCCCn1nnnc1NCc1cc(OC)c(OC)c(OC)c1 | -0.6 |
| C=CCn1c(COc2ccccc2)nnc1SCC(=O)NCC(=O)OCC | -6.9 |
| CC(=O)Cc1nsc(NC(=O)c2ccc(COc3ccc(C)cc3)o2)n1 | 1.5 |
| Cc1cc(NC(=O)c2cnn3cccnc23)n(-c2ccccc2)n1 | 3.9 |
| Cc1ccc(S(=O)(=O)N2CCC(C(=O)N[C@@H](C)C(=O)NCCc3ccccc3)CC2)cc1 | -7.1 |
| CCC(CC)C(=O)Nc1cc(C(=O)OC)cc(C(=O)OC)c1 | 4.4 |
| CC(=O)N1CCN(CCN=CC2=C(O)CC(C)(C)CC2=O)CC1 | 5.5 |
| Cc1ccc2c(C(=O)CN3CCCC3)c(C)[nH]c2c1 | -14.5 |
| O=C(O)CN(Cc1ccco1)S(=O)(=O)c1ccc(F)cc1 | 0.4 |
| COc1ccc(NC2CC(=O)N(C)C2=O)cc1 (stereo not drawn) | 3.1 |
| Cc1occc1C(=O)Nc1cccc(Cn2cccn2)c1 | -2.4 |
| CC(=O)OCc1cc(=O)n(C)c(=O)n1C | 1.6 |
| Nc1nnnn1/N=C/c1cccs1 | 0 |
| CC(C)c1nc(-c2ccccn2)no1 | 2.2 |
| CSCCC(NC(=O)c1ccc(=O)n(C)n1)c1nc2ccccc2[nH]1 (stereo not drawn) | -0.4 |
| CCc1ccccc1N(CC(=O)N1CCN(c2ccccc2F)CC1)S(C)(=O)=O | 3.4 |
| Cc1cccc(N(CC(O)CN(C)C)S(=O)(=O)c2ccccc2)c1 (stereo not drawn) | 6 |
| CC(=O)Nc1nc(C)c(Cc2ccccc2)c(=O)[nH]1 | 0 |
| CC(C)C(c1nnnn1C1CCCC1)N1CCN(c2ccccc2F)CC1 (stereo not drawn) | 4.1 |

| Structure (SMILES) | inhibition [%] |
| --- | --- |
| O=C(NC(c1ccccc1)c1ccccc1)N1CCN(CCO)CC1 | 5.5 |
| c1ccc(-n2ncc(-c3nn[nH]n3)n2)cc1 | 1.2 |
| COc1ccc(C2/C(=C(/O)c3ccc(OC(C)C)cc3)C(=O)C(=O)N2CCCN2CCOCC2)cc1 (stereo not drawn) | 2.6 |
| CCCOc1ccc(CN(CCO)CCO)cc1C(=O)OC | 8.5 |
| CCC(=O)Nc1cccc(NC(=O)CSc2nnnn2C2CCCC2)c1 | 4.5 |
| CCOC(=O)N1CCN(Cc2oc(CO)cc(=O)c2O)CC1 | 4.3 |
| Cc1ccc(-n2c(Cc3cccs3)nnc2SCC(=O)OC(C)C)cc1 | -1 |
| CCc1nnc(NC(=O)CSc2nnc(-c3ccncc3)n2Cc2ccccc2)s1 | 5.3 |
| Cn1c(=O)c2c(nc(Br)n2CCSc2nc3ccccc3o2)n(C)c1=O | 0 |
| COc1ccc(CCNS(=O)(=O)c2ccc(F)cc2)cc1OC | 3.6 |
| Nc1nonc1-c1nc2ccccc2n1Cc1ccc(F)cc1 | -0.2 |
| COCCCn1c2nc3ccccc3nc2c2c(=O)n(Cc3ccc(Cl)cc3)c(C)nc21 | 7.2 |
| CN1CCN(C(=O)C2C3C=CC(C3)C2C(=O)O)CC1 (stereo not drawn) | 3.6 |
| CCCCC(=O)N1CC2(C)CN(C(=O)CCCC)CC(C)(C1)C2=O | -3.1 |
| O=C(CSc1nnc(-c2cccs2)n1Cc1ccco1)c1ccc2c(c1)OCO2 | 1.9 |
| COc1ccc(/C(O)=C2/C(=O)C(=O)N(CCCN(C)C)C2c2ccccc2)cc1OC (stereo not drawn) | 2.9 |
| CCCCC(=O)Nc1ccc2c(c1)OCCO2 | -5.8 |
| CC(=O)C1=C(O)C(=O)N(c2ccc(S(N)(=O)=O)cc2)C1c1ccccc1F (stereo not drawn) | 0.8 |
| CCOC(=O)c1c(-n2cnnn2)sc(C)c1C | 3.1 |
| Cn1c2c(c(=O)n(C)c1=O)CN(Cc1ccco1)CN2 | -1.5 |
| Cc1ccc(NC(=O)N2CCC(C(=O)NCc3ccc(F)cc3)CC2)cc1 | 6.4 |

| Structure (SMILES) | inhibition [%] |
| --- | --- |
| Cc1ccccc1C(=O)Nc1cccc(-c2nnc(SCC(=O)O)n2C)c1 | 1.1 |
| Cc1ccc2[nH]c3c(c2c1)CN(C(=O)CN1CCN(c2ccccc2)CC1)CC3 | 2.7 |
| CC(=O)N(CN1C(=O)C2CC=CCC2C1=O)c1cccc(Cl)c1 (stereo not drawn) | 7.2 |
| COc1ccc(C2/C(=C(/O)c3ccccc3)C(=O)C(=O)N2c2ncccn2)cc1OC (stereo not drawn) | -1.7 |
| COc1ccc(C(CNC(=O)c2cccnc2SC)N2CCOCC2)cc1 (stereo not drawn) | -2 |
| CCCCNc1nc2c(c(=O)[nH]c(=O)n2C)n1CCOc1ccccc1 | 4.2 |
| CC(=O)c1cc(-c2ccccc2)[nH]c1N1CCCC1 | 0.8 |
| O=C(C1CCCO1)N1CCC(c2nc3ccccc3[nH]2)CC1 (stereo not drawn) | 5.7 |
| O=C1Nc2ccccc2C12Nc1ccccc1S2 (stereo not drawn) | 2 |
| Cc1ccc(-c2c3c(=O)n(C)c(=O)n(C)c3cn2-c2ccccc2O)cc1 | 1.8 |
| Cc1ccccc1-n1c(SCC(=O)NCc2cccs2)nnc1-c1ccncc1 | -7.5 |
| CCc1nnc(NC(=O)c2c(O)c3c([nH]c2=O)CCCC3)s1 | 6.2 |
| COc1ccccc1CNC(=O)C1CCN(S(C)(=O)=O)CC1 | 7.2 |
| COc1ccc(NC(=O)c2c(C)oc3c2CCCC3)cc1 | 5.5 |
| Cc1nc2nc(CSc3nc4ccccc4s3)cc(=O)n2[nH]1 | 1.3 |
| CCOC(=O)C1CCCCN1Cc1ccc(OC)c(OC)c1OC (stereo not drawn) | 6.8 |
| CS(=O)(=O)N(CC(=O)N1CCN(Cc2ccc3c(c2)OCO3)CC1)c1ccc2c(c1)OCO2 | -15 |
| Cc1cc(C(=O)COC(=O)c2cccs2)c(C)n1-c1c(C)n(C)n(-c2ccccc2)c1=O | 4.7 |
| CCCOP(=O)(c1ccc(N(C)C)cc1)C(O)c1cc(OC)c(OC)c(OC)c1 (stereo not drawn) | 12.9 |
| COc1ccc(CCNC(=O)CSc2nnc(-c3cccc(F)c3)o2)cc1OC | -1.5 |
| COc1ccc(CCN(C)CCN2C(=O)c3ccccc3C2=O)cc1OC | -0.3 |
